As usually defined, the AC50 is the midpoint of the concentration-response curve, whichever way the signal moves.

Each structure is given as a SMILES string. “And” between values parts separate entries of the source, which are not always exact repeats. Identical values can stand only once. Inconclusive results are not listed. Some compounds were tested as several samples or in several runs, with calls that do not always agree. The source made the active and inactive calls. The calls were made as follows, unless noted: active = hit-call score of the fitted dose curve at least 0.9, where 1 is the maximum; inactive = score below 0.9.

We go through 22 compounds from PubChem BioAssay (EPA / NIEHS).

The target in assay [1] is Retinoic acid receptor RXR-alpha (Homo sapiens) (UniProt P19793). In words: ATG_RXRa_TRANS: Attagene TRANS-FACTORIAL HepG2 Assay for human Retinoid X Receptor alpha (RXRa) (AID 2283012; active = hit-call score of the fitted dose curve at least 0.9, where 1 is the maximum). The essentials: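 Chimeric NR-GAL4 trans-activation in HepG2, 24 h treatment; reporter transcripts quantified by fluorescence on capillary electrophoresis, analysed for upward change from DMSO.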

Read-out in assay [2]: Interleukin-1 alpha (IL1a), IL1A (gene 3552)
In words: BSK_BE3C_IL1a: BioMAP Diversity Plus: BE3C Assay for Interleukin-1 alpha (IL1a) Biomarker Activity (AID 2283016). The note with it: primary human bronchial epithelial cells; actives raise or lower the signal. The essentials:
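Measured in human lung primary bronchial epithelial cells: IL-1a by ELISA at 24 h after dosing, with bidirectional fitting against DMSO.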

Read-out in assay [3]: Monocyte Chemoattractant Protein-1 (MCP1), CCL2 (gene 6347)
In words: BSK_3C_MCP1: BioMAP Diversity Plus: 3C Assay for Monocyte Chemoattractant Protein-1 (MCP1) Biomarker Activity (AID 2283017). The note with it: primary human endothelial cells (HUVEC); actives raise or lower the signal. The essentials:
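HUVEC, 3C system; 24 h chemical exposure; MCP-1 by ELISA; bidirectional curve fit vs DMSO baseline.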

Read-out in assay [4]: Monocyte Chemoattractant Protein-1 (MCP1), CCL2 (gene 6347)
In words: BSK_4H_MCP1: BioMAP Diversity Plus: 4H Assay for Monocyte Chemoattractant Protein-1 (MCP1) Biomarker Activity (AID 2283018). The settings on record: primary human endothelial cells (HUVEC); actives raise or lower the signal. In a few lines: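 Primary human umbilical vein endothelium is exposed to chemical for 24 h before MCP-1 is assayed by ELISA. Concentration-response fitted bidirectionally relative to DMSO.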

Read-out in assay [5]: Human Leukocyte Antigen - DR isotype (HLADR), HLA-DRA (gene 3122)
In words: BSK_3C_HLADR: BioMAP Diversity Plus: 3C Assay for Human Leukocyte Antigen - DR isotype (HLADR) Biomarker Activity (AID 2283019).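 As to outcome: ELISA of cell-surface HLA-DR on HUVEC 24 h after dosing.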 The note with it: primary human endothelial cells (HUVEC); actives raise or lower the signal. The essentials:
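HUVEC, 3C stimulation, 24 h post-dose; HLA-DR by ELISA; bidirectional curve fit vs DMSO baseline; gain or loss of signal scored.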

Read-out in assay [6]: Monokine induced gamma interferon (MIG), CXCL9 (gene 4283)
In words: BSK_3C_MIG: BioMAP Diversity Plus: 3C Assay for Monokine induced gamma interferon (MIG) Biomarker Activity (AID 2283021). The settings on record: primary human endothelial cells (HUVEC); actives raise or lower the signal. The essentials:
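ELISA-measured MIG in dosed HUVEC 3C cultures at 24 h, analysed by bidirectional fitting with DMSO defining baseline activity.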

In assay [7] the target is human Vitamin D Receptor (VDR), VDR (gene 7421) (UniProt P11473). In words: ATG_VDR_TRANS: Attagene TRANS-FACTORIAL HepG2 Assay for human Vitamin D Receptor (VDR) (AID 2283022; active = hit-call score of the fitted dose curve at least 0.9, where 1 is the maximum). The essentials:
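RT-PCR/capillary electrophoresis read-out of reporter mRNA induction in transiently transfected HepG2; 24 h dosing; chimeric NR-Gal4 (TRANS format); gain-of-signal fit against DMSO baseline.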

Assay [8] is described as follows: BSK_3C_SRB: Viability Assessment in the BioMAP Diversity Plus: 3C Assay (AID 2283023).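 Also: cells read 24 h after compound dosing; fitted both ways against DMSO so a hit may be signal rise or drop.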 The settings on record: primary human endothelial cells (HUVEC). In a few lines: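 HUVEC, 24 h post-dose; 10% TCA fix, 0.1% SRB stain, A560 nm. Bidirectional curve fit vs DMSO negative control.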
Read-out in assay [9]: Pselectin, SELP (gene 6403)
In words: BSK_4H_Pselectin: BioMAP Diversity Plus: 4H Assay for Pselectin Biomarker Activity (AID 2283026). The note with it: primary human endothelial cells (HUVEC); actives raise or lower the signal. In a few lines:
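Bidirectional fits against DMSO gave the endpoint. Cells: primary human umbilical vein endothelium, chemical-treated for 24 h before ELISA detection of P-selectin.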

A short description of assay [10]: BSK_4H_SRB: Viability Assessment in the BioMAP Diversity Plus: 4H Assay (AID 2283027).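 Also: cells exposed to compound for 24 h before staining.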 The settings on record: primary human endothelial cells (HUVEC). In a few lines: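 HUVEC, 24 h post-dose; 10% TCA fix, 0.1% SRB stain, A560 nm. Total protein = overt cytotoxicity, parallel to biomarker read. Bidirectional fit vs DMSO baseline.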
A short description of assay [11]: BSK_BE3C_SRB: Viability Assessment in the BioMAP Diversity Plus: BE3C Assay (AID 2283028). The note with it: primary human bronchial epithelial cells. In a few lines:
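Primary human bronchial epithelium; chemical dosing, 24 h; 10% TCA fix, 0.1% SRB stain, A560; bidirectional fit vs DMSO baseline.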

Read-out in assay [12]: Thrombomodulin, THBD (gene 7056)
In words: BSK_3C_Thrombomodulin: BioMAP Diversity Plus: 3C Assay for Thrombomodulin Biomarker Activity (AID 2283029). The note with it: primary human endothelial cells (HUVEC); actives raise or lower the signal. In a few lines:
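In a multiplexed primary-cell system, human umbilical vein endothelium received chemical and was assayed 24 h later for thrombomodulin by ELISA. Parallel cultures were SRB-stained (0.1% SRB after 10% TCA fixation, read at 560 nm) to flag cytotoxicity.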

The target in assay [13] is human Retinoid X Receptor beta (RXRb), RXRB (gene 6257) (UniProt P28702). In words: ATG_RXRb_TRANS: Attagene TRANS-FACTORIAL HepG2 Assay for human Retinoid X Receptor beta (RXRb) (AID 2283013; active = hit-call score of the fitted dose curve at least 0.9, where 1 is the maximum). In a few lines:
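After a 24 h incubation with test chemical, transfected HepG2 cells carrying NR-Gal4 fusions and GAL4-UAS reporter transcription units yield RNA whose reporter cDNA is FAM-labelled, HpaI-cut and sized by capillary electrophoresis; increases over DMSO are scored.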

Read-out in assay [14]: E-selectin (Homo sapiens) (UniProt P16581)
The assay can be described thus: BSK_3C_Eselectin: BioMAP Diversity Plus: 3C Assay for Eselectin Biomarker Activity (AID 2283015).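 As to outcome: cell surface E-selectin protein quantified by ELISA 24 h after dosing.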 The settings on record: primary human endothelial cells (HUVEC); actives raise or lower the signal. In a few lines:
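HUVEC, 3C stimulation; compound exposure 24 h; E-selectin by ELISA; gain- or loss-of-signal fitted bidirectionally vs DMSO baseline.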

Read-out in assay [15]: Interleukin-8 (IL8), CXCL8 (gene 3576)
The assay can be described thus: BSK_3C_IL8: BioMAP Diversity Plus: 3C Assay for Interleukin-8 (IL8) Biomarker Activity (AID 2283020). The settings on record: primary human endothelial cells (HUVEC); actives raise or lower the signal. The essentials: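 Using DMSO-treated wells as the baseline, bidirectional curve fitting was applied to ELISA-measured IL-8 from human umbilical vein endothelial cultures sampled 24 h after compound addition.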

Assay [16] is described as follows: BSK_3C_Vis: BioMAP Diversity Plus: 3C Assay for Morphology Visualization (AID 2283025).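 Also: fitted both ways so gain or loss versus DMSO counts.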 The settings on record: primary human endothelial cells (HUVEC). In a few lines: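 Light-microscopy morphology readout, 24 h exposure, human primary umbilical vein endothelium; analysed relative to DMSO with bidirectional fitting.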
The target of assay [17] is human Thyroid Receptor alpha (THRa1), THRA (gene 7067) (UniProt P10827). In words: ATG_THRa1_TRANS: Attagene TRANS-FACTORIAL HepG2 Assay for human Thyroid Receptor alpha (THRa1) (AID 2283014; active = hit-call score of the fitted dose curve at least 0.9, where 1 is the maximum). In a few lines: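 Transient HepG2 transfection, NR-Gal4 chimera driving GAL4-UAS reporters; 24 h compound exposure; total RNA, oligo(dT) RT, PCR, fluorescent primer extension, capillary electrophoresis. Upward direction vs DMSO control.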
Sequence of human Thyroid Receptor alpha (THRa1), THRA (gene 7067) (P10827 whole entry, looked up, the tested form may be a part): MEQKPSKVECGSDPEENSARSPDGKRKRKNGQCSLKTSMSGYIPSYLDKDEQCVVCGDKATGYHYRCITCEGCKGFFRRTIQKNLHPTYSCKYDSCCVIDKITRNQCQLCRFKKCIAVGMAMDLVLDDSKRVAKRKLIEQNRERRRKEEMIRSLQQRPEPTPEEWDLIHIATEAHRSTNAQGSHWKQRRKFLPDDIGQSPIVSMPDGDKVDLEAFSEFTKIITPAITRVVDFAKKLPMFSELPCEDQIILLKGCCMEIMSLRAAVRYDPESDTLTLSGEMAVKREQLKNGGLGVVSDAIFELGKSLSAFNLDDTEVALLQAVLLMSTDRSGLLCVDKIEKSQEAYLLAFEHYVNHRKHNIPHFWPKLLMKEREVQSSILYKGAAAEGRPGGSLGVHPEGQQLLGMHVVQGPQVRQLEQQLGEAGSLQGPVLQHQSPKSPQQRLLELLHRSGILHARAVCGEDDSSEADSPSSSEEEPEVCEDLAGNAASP

Sequence of Retinoic acid receptor RXR-alpha (Homo sapiens) (P19793 whole entry, looked up, the tested form may be a part): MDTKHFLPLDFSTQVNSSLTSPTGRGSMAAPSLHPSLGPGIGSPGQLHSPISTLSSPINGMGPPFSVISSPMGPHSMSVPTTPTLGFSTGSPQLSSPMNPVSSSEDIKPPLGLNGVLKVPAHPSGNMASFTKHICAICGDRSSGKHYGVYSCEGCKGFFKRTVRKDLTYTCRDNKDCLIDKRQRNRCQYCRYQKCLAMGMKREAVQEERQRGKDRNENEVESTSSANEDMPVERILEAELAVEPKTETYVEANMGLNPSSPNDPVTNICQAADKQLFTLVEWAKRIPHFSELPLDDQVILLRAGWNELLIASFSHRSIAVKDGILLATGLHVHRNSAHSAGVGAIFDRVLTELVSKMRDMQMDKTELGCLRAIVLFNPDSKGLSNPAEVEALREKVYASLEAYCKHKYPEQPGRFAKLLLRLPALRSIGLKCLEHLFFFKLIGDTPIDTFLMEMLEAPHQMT
Sequence of human Vitamin D Receptor (VDR), VDR (gene 7421) (P11473 whole entry, looked up, the tested form may be a part): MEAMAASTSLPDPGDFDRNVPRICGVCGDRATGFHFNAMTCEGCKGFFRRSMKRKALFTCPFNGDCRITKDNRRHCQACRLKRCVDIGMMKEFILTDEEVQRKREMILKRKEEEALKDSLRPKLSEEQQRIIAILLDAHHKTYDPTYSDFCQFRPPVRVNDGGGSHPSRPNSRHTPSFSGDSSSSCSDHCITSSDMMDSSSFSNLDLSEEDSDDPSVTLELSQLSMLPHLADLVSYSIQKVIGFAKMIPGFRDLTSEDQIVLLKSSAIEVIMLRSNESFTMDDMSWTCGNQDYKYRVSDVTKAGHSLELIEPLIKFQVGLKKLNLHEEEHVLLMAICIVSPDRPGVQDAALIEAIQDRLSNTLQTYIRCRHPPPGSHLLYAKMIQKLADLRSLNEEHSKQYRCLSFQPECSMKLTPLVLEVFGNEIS
Sequence of E-selectin (Homo sapiens) (P16581 whole entry, looked up): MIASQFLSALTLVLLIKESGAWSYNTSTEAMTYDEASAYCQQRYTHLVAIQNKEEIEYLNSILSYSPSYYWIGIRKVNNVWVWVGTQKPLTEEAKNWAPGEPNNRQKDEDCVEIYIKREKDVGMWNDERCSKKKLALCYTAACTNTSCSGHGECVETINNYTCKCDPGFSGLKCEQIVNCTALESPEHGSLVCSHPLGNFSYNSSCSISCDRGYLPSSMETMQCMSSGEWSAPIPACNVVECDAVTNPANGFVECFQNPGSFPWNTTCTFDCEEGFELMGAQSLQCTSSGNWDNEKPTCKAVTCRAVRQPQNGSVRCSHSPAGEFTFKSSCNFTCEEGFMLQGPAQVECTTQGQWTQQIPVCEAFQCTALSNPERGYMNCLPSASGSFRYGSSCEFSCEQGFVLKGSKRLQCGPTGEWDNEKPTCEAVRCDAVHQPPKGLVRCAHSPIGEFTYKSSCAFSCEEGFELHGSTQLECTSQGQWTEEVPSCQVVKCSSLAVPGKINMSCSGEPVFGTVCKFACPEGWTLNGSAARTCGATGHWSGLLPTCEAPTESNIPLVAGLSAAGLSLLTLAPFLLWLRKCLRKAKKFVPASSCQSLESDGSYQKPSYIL
Sequence of human Retinoid X Receptor beta (RXRb), RXRB (gene 6257) (P28702 whole entry, looked up, the tested form may be a part): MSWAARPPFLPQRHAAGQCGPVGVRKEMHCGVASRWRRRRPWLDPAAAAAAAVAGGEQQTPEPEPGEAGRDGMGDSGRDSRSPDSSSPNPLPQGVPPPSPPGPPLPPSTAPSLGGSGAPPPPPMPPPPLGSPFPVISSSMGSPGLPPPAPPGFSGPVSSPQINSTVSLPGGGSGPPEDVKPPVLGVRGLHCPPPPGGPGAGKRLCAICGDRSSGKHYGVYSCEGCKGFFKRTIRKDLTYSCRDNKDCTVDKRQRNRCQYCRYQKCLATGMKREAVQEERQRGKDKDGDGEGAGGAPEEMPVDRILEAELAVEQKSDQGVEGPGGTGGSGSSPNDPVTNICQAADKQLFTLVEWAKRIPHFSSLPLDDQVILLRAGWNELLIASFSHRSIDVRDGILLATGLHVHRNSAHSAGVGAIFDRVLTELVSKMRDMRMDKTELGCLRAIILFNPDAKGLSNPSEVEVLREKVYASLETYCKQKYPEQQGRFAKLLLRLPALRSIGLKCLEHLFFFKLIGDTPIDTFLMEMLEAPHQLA

Take `C[N+](C)(C)CCCNS(=O)(=O)C(F)(F)C(F)(F)C(F)(F)C(F)(F)C(F)(F)C(F)(F)C(F)(F)C(F)(F)F`: the compound was classed as inactive in assay [1], in [2], in assay [3], in [4], in assay [5] and in assay [6]. The call in assay [7], in assay [10], in assay [11] and in [12] was inactive. Besides, the AC50 in assay [2] is 14.3 µM (active); in assay [3] it was 30 µM (active); in assay [8], 30.7 µM (active) and 20.8 µM (active); in assay [9], 30 µM (active) and 16.8 µM (active).
For the compound `COc1cc(O)c(C(=O)c2ccccc2)cc1S(=O)(=O)O`, the call in assay [1], in assay [13] and in assay [7] was inactive.
As to `CCCCCC1=CCCC1=O`, the result in assay [1], in [13], in assay [14], in [2], in [3] and in [4] was inactive. Moreover, the outcome in assay [15], in assay [6], in [7], in [8], in assay [16] and in [9] was inactive. In addition, the outcome in [10], in [11] and in [12] was inactive. In addition, the AC50 in assay [5] is 20 µM (active).
In the case of `CCCC/C=C/C=C\C=O`, the result in [1] and in assay [17] was inactive.
Take `CCc1occc(=O)c1O`: the call in assay [1] and in assay [17] was inactive.
For `CCCCCCCCCCCCC`, the compound was called inactive in assay [1], in [13], in [17] and in [7].
With `CN1CCN(C)CC1`, the compound was called inactive in [1], in assay [17] and in assay [7].
For `COC(C=C(C)CCC=C(C)C)OC`, the result in [1], in [13] and in [7] was inactive.
In the case of `C/C=C/C=C/CCCCCCCO`, the result in assay [1] and in assay [17] was inactive.
Consider `CC(C)(C)NC(=O)[C@H]1CC[C@H]2[C@@H]3CC[C@H]4NC(=O)C=C[C@]4(C)[C@H]3CC[C@]12C`, for which the outcome in assay [1] and in [7] was inactive.
On to `C=CC(=O)OCCCCCCCC(C)C`, for which the result in [1], in assay [13], in assay [3], in [5], in assay [6] and in [7] was inactive. The result in assay [8], in assay [16], in assay [9], in assay [10] and in [11] was inactive. Also, the results for the AC50 in [14], in assay [2] and in assay [12] were 20 µM (active), 0.719 µM (active) and 6.25 µM (active), respectively.
For `CCCCCCCO`, the compound was classed as inactive in assay [1], in assay [14], in assay [2], in [3], in assay [5] and in [15]. The outcome in assay [6], in [7], in [8], in [16], in assay [9] and in [10] was inactive. Moreover, the result in assay [11] and in assay [12] was inactive. The AC50 in [13] is 114 µM (active).
Turning to `CC(=O)OCCc1ccccc1`, the compound was classed as inactive in [1], in assay [13], in assay [17] and in [7].
On to `CC1(C)CC(O)CC(C)(C)N1[O]`, for which the compound was classed as inactive in [1], in assay [2], in assay [3], in assay [4], in assay [5] and in assay [6]. Also, the call in assay [7], in assay [8], in assay [16], in assay [9], in assay [10] and in assay [11] was inactive. For the same compound, the outcome in assay [12] was inactive.
With `CCCCOC(=O)CCC(C)=O`, the outcome in assay [1], in assay [13], in assay [17] and in [7] was inactive.
For `Oc1ccc(-c2ccccc2)c(Cl)c1`, the result in assay [17] and in assay [7] was inactive.
Turning to `NC(=O)Nc1ccccc1`, the compound was classed as inactive in assay [7].
Turning to `CC1=CCC(C(C)C)C=C1` (stereo not given), the compound was called inactive in [13].
For the compound `CCCCCCCCCCCC(=O)N(C)CC(=O)O`, the result in assay [14], in [2], in assay [3], in assay [4], in assay [5] and in assay [15] was inactive. For the same compound, the result in assay [6], in assay [7], in assay [8], in assay [9], in [10] and in assay [11] was inactive. Further, in assay [12], the outcome was inactive. The AC50 in assay [9] is 1.89 µM (active).
For `O=C(O)c1ccc2c(c1)C(=O)OC2=O`, the outcome in [7] was inactive.
In the case of `CCc1cccc(CC)c1`, the compound was classed as inactive in assay [13] and in assay [7].
For `C=Cc1cccc(C)c1`, the outcome in assay [13], in assay [17] and in assay [7] was inactive.
